Inconclusive results are not listed. Calls of active or inactive are those of the source. Calls come from the whole dose curve; as a rule, active = well fitted inhibition curve with a large enough effect; inconclusive = small, poorly fitted or top-dose-only effect; inactive = no such curve, though single readings can be large or run the other way.

Peripheral myelin protein 22 (Rattus norvegicus), sequence (P25094 whole entry, looked up): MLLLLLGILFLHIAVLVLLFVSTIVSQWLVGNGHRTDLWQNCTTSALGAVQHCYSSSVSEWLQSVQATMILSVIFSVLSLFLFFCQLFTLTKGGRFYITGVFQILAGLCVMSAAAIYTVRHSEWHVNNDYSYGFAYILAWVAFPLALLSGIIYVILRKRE

This test deals with Peripheral myelin protein 22 (Rattus norvegicus) (UniProt P25094). The test is described as follows: Cell-based HiBiT reporter assay to measure PMP22 protein expression in S16 Pmp22-HiBiT cells. The conditions noted are these: S16 Schwann Pmp22-HiBiT, NanoGlo luminescence, 48 h; series mostly up to 27.9 µM; activity change, negative = inhibition: at the top concentration. An excerpt:
Assay Provider: Jim Inglese Ph.D. National Center for Advancing Translational Science, National Institutes of Health, Rockville, MD CMT is a heterogeneous group of neurological disorders that affect approximately 1 in 2,500 people. In particular, the most common form of CMT, CMT1A is genetically linked to the duplication of the PMP22 gene which leads to Schwann cell overexpression, thus manifesting itself as a typical case of dose-sensitive diseases. To identify small molecule compounds that can mediate the expression of PMP22 we developed a phenotypic assay screening strategy by utilizing genome editing techniques to construct Schwann cell lines containing novel reporter technology to monitor the transcriptional or translational regulation of PMP22. For high sensitivity we use a bioluminescent reporter system embedded in the 3' UTR of the PMP22 gene (S16(c9) Pmp22-F2sN) to identify compounds that inhibit gene expression. […] We can further discriminate the effect of all transcriptionally active molecules on PMP22 translation or stability with an assay that incorporates a short NLuc peptide (HiBiT) at the C-terminus of expressed PMP22 (S16(f8) PMP22-HiBiT) allowing alpha complementation and luminescence detection of membrane-associated PMP22 protein. These assays were screened against the NCATS Sytravon Library Collection. Miniaturization of these assays to 1536-well plate format for quantitative high throughput screening (qHTS) yielded rich data sets immediately from the qHTS assay (S16(c9) Pmp22-F2sN), when compared with data from a cell viability assay (Cell TiterGlo) to identify compounds that decreased the output signals through cellular toxicity to streamline the selection process of actives for subsequent characterization using the HiBiT assay (S16(f8) PMP22-HiBiT).
Cell-based HiBiT reporter assay in S16 Pmp22-HiBiT cells PROTOCOL TABLE (format as described by Inglese J, Shamu CE and Guy RK. 2007) SEQUENCE No. (e.g., 1, 2, 3, etc.); PARAMETER (e.g., Cells, Incubation, Reagent, etc.); VALUE and DESCRIPTION. 1. Cells. Add 1,500 cells in 5 uL in growth media (DMEM High Glucose, No Phenol Red media + 10% heat-inactivated FBS + 1% Pen/Strep supplemented media) per well into Greiner 1536-well white/solid bottom high base, TC-treated plates. 2. Compounds. Library compounds and controls added at 23nL per well, transferred by Pin Tool. 3. Incubation. Incubate plates at 37C, 5% CO2, 95% RH for 48 h. 4. Media removal. Invert and centrifuge plates. 5. Reagent. Add 3uL NanoGlo HiBiT Lytic Detection Reagent per well of Greiner 1536-well plates. 6. Incubation. Incubate plates at room temperature for 15 min., protect from light. 7. Detector. NLuc luminescence measured using CCD-based camera (Viewlux). NOTES (numbers refer to Sequence numbers above; values are from representative experiments) 7. Luminescence Read: Clear filter; Exposure = 10 sec, Gain = High, Speed = Slow, Binning = 2X REFERENCES: 1. Inglese J, Shamu CE and Guy RK, Reporting data from high throughput screening of small molecule libraries, Nature Chemical Biology, 2007, 3(8): 438-441. doi.org/10.1038/nchembio0807-438 2. Yasgar A, Shinn P, Jadhav A, Auld DS, Michael S, Zheng W, Austin CP, Inglese J and Simeonov A, Compound Management for Quantitative High-Throughput Screening. J. Assoc. Lab. Auto., 2008, 13: 79-89. doi: 10.1016/j.jala.2007.12.004
(The HiBiT peptide binds its large partner to form an active luciferase.)
With `Cc1c(Cl)cccc1NC(=O)c1oc2ccc(S(=O)(=O)N3CCC4(CC3)OCCO4)cc2c1C`, the “activity change, negative = inhibition” value was 30.2% (inactive).
On the same count and under the same terms, with `Cc1cccc(-n2c(=O)c3c(c4cc(C)ccc4n3C)n(CC(=O)NCCC3=CCCCC3)c2=O)c1` the figure was -18.6% (inactive); with `Cc1ccc(C)c(NC(=O)Cn2c(=O)n(Cc3ccc4c(c3)OCO4)c(=O)c3ccc(C(=O)NC4CCCCC4)cc32)c1`, 10.8% (inactive); with `CCN(CC)CCNC(=O)c1cc(-c2ccc(Br)s2)nc2ccccc12`, -2.44% (inactive).
On the same count and under the same terms, with `CCCn1c(=N)c(C(=O)NC(C)c2ccccc2)cc2c(=O)n3ccccc3nc21` (centres undefined) the figure was 23.9% (inactive).
On to `Cc1ccc(C)c(N2CCN(CCCNC(=O)Cn3c(-c4cccs4)cc4ccccc43)CC2)c1`, for which the Potency is 7.24 µM (active).
In the case of `Cc1ccc(NC(=O)N2CCc3cc(S(=O)(=O)N4CCC(C)CC4)ccc32)cc1F`, the “activity change, negative = inhibition” value was 10.6% (inactive).
As to `O=C(NCCCN1CCN(c2ccc(F)cc2)CC1)c1cc2c(Cl)nc3ccccc3c2s1`, the “activity change, negative = inhibition” value is -1.33% (inactive).
For `COc1ccccc1-c1cc(C(F)(F)F)nc(S(=O)(=O)CCCC(=O)Nc2ccccc2F)n1`, the Potency is 10.2 µM (active).
Same read-out and setting: with `Cc1ccc(C)c(NC(=O)Cn2c(=O)n(Cc3ccccc3)c(=O)c3oc4ccccc4c32)c1` the figure was 14.5 µM (active).
The same measure, in the same setting: as for `O=C(Cn1c(-c2cccs2)cc2cc(F)ccc21)NCCCN1CCN(c2ccccc2F)CC1`, the figure is 12.9 µM (active).
Turning to `COc1ccc(Br)cc1CC1C(=O)Nc2ccccc21` (centres undefined), the Potency is 9.12 µM (active).
As to `CCCCS(=O)(=O)c1nc(-c2ccc(Br)cc2)cc(-c2ccccc2)c1C#N`, the “activity change, negative = inhibition” value was 100% (inactive).
Same read-out and setting: as for `CCc1ccc(NC(=O)Cn2c(=O)n(-c3ccc(OC)cc3)c(=O)c3ccc(C(=O)NCc4ccc(C)cc4)cc32)cc1`, the figure is -22.4% (inactive).
With `CC(=O)N1CCc2c(sc(NC(=O)CSc3ccccc3)c2-c2nc3ccccc3s2)C1`, the Potency is 16.2 µM (active).
Same read-out and setting: as for `COc1ccc(NC(=O)c2nc(S(=O)(=O)Cc3ccc(C)cc3)ncc2Cl)cc1`, the figure is 10.2 µM (active).
Still for that read-out and setting: as for `COCCCNC(=O)c1ccc(-n2c(-c3ccccc3)cc3c2CCC(C)C3)cc1` (centres undefined), the figure is 5.75 µM (active).
Turning to `CCOc1ccc(NC(=O)CSc2oc(-c3ccc(F)cc3)nc2S(=O)(=O)c2ccc(C)cc2)cc1`, the “activity change, negative = inhibition” value is -11.9% (inactive).
`O=C(Cn1c(-c2cccs2)cc2ccccc21)NCCCN1CCN(c2ccc(F)cc2)CC1`: the Potency was 6.45 µM (active).
For `Cc1ccc(C(=O)Nc2ccc(S(=O)(=O)N3CCC(c4nc5ccccc5s4)CC3)cc2)cc1`, the “activity change, negative = inhibition” value is -18.4% (inactive).
Same read-out and setting: as for `Cc1ccc(CN2C(=O)C(O)(c3c(C)[nH]c4ccccc34)c3ccccc32)cc1` (centres undefined), the figure is -24.2% (inactive).
As for `Cc1cccc(CS(=O)(=O)c2ncc(Cl)c(C(=O)Nc3nc4ccc(F)cc4s3)n2)c1`, the Potency was 3.63 µM (active).
`Cc1cccc(N2CCN(C(=O)C3CCCN(S(=O)(=O)c4ccc5c(c4)oc(=O)n5C)C3)CC2)c1C` (centres undefined): the “activity change, negative = inhibition” value is 56.1% (inactive).
Same read-out and setting: as for `COc1ccc(NC(=O)c2oc3ccccc3c2NC(=O)Cc2ccc(F)cc2)c(OC)c1`, the figure is 30.2% (inactive).
Consider `COC(=O)CS(=O)(=O)c1nc2ccccc2nc1N1CCCCC1`, for which the Potency is 14.5 µM (active).
As for `COC(=O)c1ccccc1NC(=O)c1nc(S(=O)(=O)Cc2cccc(C)c2)ncc1Cl`, the Potency is 6.45 µM (active).
Turning to `COc1ccc(Nc2nc3c(S(=O)(=O)c4ccccc4)nnn3c3ccc(Cl)cc23)cc1`, the “activity change, negative = inhibition” value was -26.5% (inactive).
Regarding `CCOC(=O)c1c(NC(=O)c2nc(S(C)(=O)=O)ncc2Cl)sc(C(C)=O)c1C`, the Potency was 3.24 µM (active).
Regarding `CCc1ccc(OCC(=O)Nc2cc3oc4ccccc4c3cc2OC)cc1`, the “activity change, negative = inhibition” value is 2.28% (inactive).
With `Cc1ccc(S(=O)(=O)c2nnn3c2nc(NC2CCCCCC2)c2sccc23)cc1C`, the Potency was 14.5 µM (active).
As to `Cc1cc(C)c(NC(=O)Cn2c(=O)n(Cc3ccco3)c(=O)c3ccc(C(=O)NC4CCCC4)cc32)c(C)c1`, the “activity change, negative = inhibition” value is 9.98% (inactive).
As to `COc1ccccc1-c1cc(C(F)(F)F)nc(S(=O)(=O)CCCC(=O)Nc2ccc(F)cc2F)n1`, the Potency is 5.13 µM (active).
On the same count and under the same terms, with `CCc1nnc(NC(=O)c2nc(S(C)(=O)=O)ncc2Cl)s1` the figure was 10.2 µM (active); with `Cn1c(=O)oc2cc(S(=O)(=O)N3CCCC(C(=O)N4CCN(c5ccc(Cl)cc5)CC4)C3)ccc21` (centres undefined), 4.07 µM (active).
On the same count and under the same terms, as for `COc1ccccc1Nc1nn2c(=O)c3ccc(C(=O)Nc4ccc(F)cc4)cc3nc2s1`, the figure is 9.12 µM (active).
On the same count and under the same terms, as for `Cc1ccc(NC(=O)c2nc(S(=O)(=O)Cc3cccc(C)c3)ncc2Cl)cc1`, the figure is 4.57 µM (active).
As to `CCS(=O)(=O)c1ncc(Cl)c(C(=O)Nc2c(C(=O)c3ccc(C)cc3)oc3ccccc23)n1`, the “activity change, negative = inhibition” value was -7.57% (inactive).
Regarding `COc1ccccc1Nc1c2c(nc3ccc(NC(=O)/C=C/c4cccc(OC)c4OC)cc13)CCCC2`, the Potency is 5.13 µM (active).
Take `Cc1cccc(Nc2c3c(nc4nncn24)CCC3)c1C`: the “activity change, negative = inhibition” value was -20.4% (inactive).

Source of the values: PubChem BioAssay AID1508644 (National Center for Advancing Translational Sciences (NCATS), 2021).
